Results taken from PubChem BioAssay (NCATS).
A number with no mark means an inactive call. Inconclusive results are not listed. Active and inactive are the calls of the source. Unless noted, the call rests on the fitted dose curve; in most records, active means well fitted curve in either direction with a large enough effect (not every such curve was filed as active); inconclusive means small, poorly fitted or top-dose-only effect, or another doubt; inactive means flat fitted curve, though single readings scatter.

Assays:
[1] = biological target: Lysosomal acid glucosylceramidase (Homo sapiens) (UniProt P04062); assay: Glucocerebrosidase-p2 (AID 348; in the data active means potency below about 10 µM; further: potency means the concentration at half of the fitted maximal effect); details: purified GBA, blue fluorogenic substrate, 40 min
Sequence of Lysosomal acid glucosylceramidase (Homo sapiens) (P04062 whole entry, looked up): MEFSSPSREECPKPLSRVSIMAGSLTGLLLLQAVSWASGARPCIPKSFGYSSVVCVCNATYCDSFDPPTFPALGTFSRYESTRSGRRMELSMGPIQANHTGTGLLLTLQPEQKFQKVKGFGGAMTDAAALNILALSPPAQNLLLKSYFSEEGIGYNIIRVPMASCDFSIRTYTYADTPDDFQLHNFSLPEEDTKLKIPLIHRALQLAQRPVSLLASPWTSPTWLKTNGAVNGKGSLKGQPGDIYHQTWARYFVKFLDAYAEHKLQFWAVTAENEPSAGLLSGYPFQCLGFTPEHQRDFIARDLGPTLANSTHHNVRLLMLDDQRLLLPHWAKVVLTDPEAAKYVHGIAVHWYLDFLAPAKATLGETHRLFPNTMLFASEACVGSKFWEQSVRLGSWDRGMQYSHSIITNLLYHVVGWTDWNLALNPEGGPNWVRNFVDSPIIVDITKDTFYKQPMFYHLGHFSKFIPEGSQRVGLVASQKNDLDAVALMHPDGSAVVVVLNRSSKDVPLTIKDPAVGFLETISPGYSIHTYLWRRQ
Method in brief: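 Normal human glucocerebrosidase (0.2 nM) with blue fluorogenic substrate (80 uM final) in citrate/phosphate pH 5.9 with 10mM sodium taurocholate, 0.01% tween-20; 40 min RT, NaOH/glycine stop; fluorescence Ex 365/Em 440; AC50 from a titration from 0.6 nM upwards.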

[2] = AP1 Signaling Pathway (AID 357); details: ME-180 AP-1-bla reporter, EGF-induced, beta-lactamase ratio, 5 h; at 7.69 µM (top of the series) unless noted;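 further: ME-180 reporter cells stimulated with EGF at its EC50 level; on the % scale 0 is the no-effect control and ±100 the full control effect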
Method in brief: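 Beta-lactamase reporter under AP-1 response element, ME-180 background. Stimulus: EC50 EGF. Compound exposure 5 h, 37 °C. Detection: CCF4, 2.5 h RT, 460/530 nm. Values: AC50 from titration.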

[3] = biological target: Cytochrome P450 1A2 (Homo sapiens) (UniProt P05177); assay: p450-cyp1a2 (AID 410; calls by dose curve; further: potency means the concentration at half of the fitted maximal effect;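 on activity change, negative = inhibition: -100% = full effect of reference inhibitor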); details: recombinant CYP1A2, luciferin-ME demethylation, luminescence; series mostly up to 57 µM
Sequence of Cytochrome P450 1A2 (Homo sapiens) (P05177 whole entry, looked up): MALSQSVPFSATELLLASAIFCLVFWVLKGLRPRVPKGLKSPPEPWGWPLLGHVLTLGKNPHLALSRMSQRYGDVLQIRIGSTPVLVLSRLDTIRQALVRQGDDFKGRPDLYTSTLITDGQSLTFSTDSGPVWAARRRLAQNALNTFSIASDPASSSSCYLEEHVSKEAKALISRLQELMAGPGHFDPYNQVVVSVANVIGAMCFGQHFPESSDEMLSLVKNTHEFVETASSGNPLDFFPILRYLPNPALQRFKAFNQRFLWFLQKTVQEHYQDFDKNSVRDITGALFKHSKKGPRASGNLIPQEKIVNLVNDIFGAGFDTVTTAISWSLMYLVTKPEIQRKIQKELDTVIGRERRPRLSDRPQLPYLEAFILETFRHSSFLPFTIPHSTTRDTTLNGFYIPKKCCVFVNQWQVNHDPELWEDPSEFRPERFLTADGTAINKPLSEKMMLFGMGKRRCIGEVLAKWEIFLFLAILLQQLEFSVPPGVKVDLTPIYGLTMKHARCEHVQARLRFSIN
Method in brief: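 Luminescent demethylation readout: Luciferin-ME (100uM, equal to Km) turned over by 20nM CYP1A2 for 60 min at room temperature after NADPH regeneration addition, following 10 min compound preincubation. Normalization used 57 uM furafylline as full inhibition.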

[4] = NFAT Signaling Pathway (AID 444); details: Jurkat NFAT-bla M1, carbachol, beta-lactamase ratio, 5 h; at 7.69 µM (top of the series) unless noted;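 further: carbachol stimulus at about its EC50 of 1 µM final; on the % scale 0 is the no-effect control and ±100 the full control effect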
Method in brief: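 Read-out: CCF4 FRET ratio (460 nm/530 nm) after 1 h RT dye loading, used for %activity and AC50 from titration series. Cells: Jurkat NFAT-β-lactamase/M1 line, treated with compound plus 1 uM carbachol for 5 h, 37 °C.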

[5] = Stat Signaling Pathway (AID 446); details: ME-180 SIE beta-lactamase reporter, IL-6 stimulated, 5 h; at 7.69 µM (top of the series) unless noted;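 further: ME-180 cervical cancer cells given 40 pM IL-6 alongside compound; SIE-controlled beta-lactamase reporter measured as 460/530 nm FRET emission ratio; on the % scale 0 is the no-effect control and ±100 the full control effect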
Method in brief: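 Emission at 460 and 530 nm (excitation 405 nm) reports SIE-controlled beta-lactamase in ME-180 cells. Cells received compound with 40 pM IL-6 for 5 hrs at 37 C; data scaled between 300 pM IL-6 and 125 nM JAK-inhibitor controls.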

[6] = biological target: Glucocorticoid receptor (Homo sapiens) (UniProt P04150); assay: GR-GFP Redistribution (AID 450;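 active means compounds whose dose series gives a full or clear partial fitted curve of increased nuclear translocation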; further: potency means the concentration at half of the fitted maximal effect); details: U2OS GR-GFP nuclear translocation, laser cytometry, 2 h
Sequence of Glucocorticoid receptor (Homo sapiens) (P04150 whole entry, looked up, the tested form may be a part): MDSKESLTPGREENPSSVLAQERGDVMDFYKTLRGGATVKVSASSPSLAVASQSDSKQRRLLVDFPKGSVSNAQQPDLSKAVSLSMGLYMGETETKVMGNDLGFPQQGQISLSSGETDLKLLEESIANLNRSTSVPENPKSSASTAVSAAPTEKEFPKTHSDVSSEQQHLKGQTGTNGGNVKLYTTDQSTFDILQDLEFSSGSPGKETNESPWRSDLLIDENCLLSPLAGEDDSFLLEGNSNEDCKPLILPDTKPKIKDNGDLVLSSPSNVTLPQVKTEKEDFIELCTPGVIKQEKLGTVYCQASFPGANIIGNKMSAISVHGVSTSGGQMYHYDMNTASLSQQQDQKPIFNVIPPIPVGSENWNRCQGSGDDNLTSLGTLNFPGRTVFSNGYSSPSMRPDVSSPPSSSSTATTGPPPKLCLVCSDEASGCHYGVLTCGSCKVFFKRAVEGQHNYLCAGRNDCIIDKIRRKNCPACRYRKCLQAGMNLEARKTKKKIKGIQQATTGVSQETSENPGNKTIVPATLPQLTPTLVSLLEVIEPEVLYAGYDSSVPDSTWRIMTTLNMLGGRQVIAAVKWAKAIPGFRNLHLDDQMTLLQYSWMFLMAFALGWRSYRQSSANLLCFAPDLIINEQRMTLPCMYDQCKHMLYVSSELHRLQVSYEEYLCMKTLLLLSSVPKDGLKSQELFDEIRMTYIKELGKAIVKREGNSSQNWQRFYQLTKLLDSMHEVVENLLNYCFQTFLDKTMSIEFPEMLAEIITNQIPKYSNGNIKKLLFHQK

[7] = biological target: Glucocorticoid receptor (Homo sapiens) (UniProt P04150); assay: GR-EFC Redistribution (AID 451; calls by dose curve; further: potency means the concentration at half of the fitted maximal effect); details: CHO-K1 GR-EFC translocation, beta-gal luminescence, 2 h
Method in brief: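 Translocation of GR-ED fusion to nuclear EA restores b-gal, read by luminescence after 1 h room-temperature detection. Engineered CHO-K1 biosensor cells, 1,000/well, exposed 2 h at 37 C to titrations up to 46 uM final.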

[8] = biological target: Mitogen-activated protein kinase 10 (Mus musculus) (UniProt Q61831); assay: JNK3 AlphaScreen Assay (AID 530); details: JNK3 lysate, c-Jun phosphorylation; series mostly up to 57.1 µM;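 further: kinase came from lysate of stimulated human HepG2 cells; signal reports phosphorylation of biotinylated GST-cJun 1-79 at Ser73 with 10 µM ATP; on the % scale 0 is the no-effect control and ±100 the full control effect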
Method in brief: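 qHTS titrations with 15 min compound pre-incubation before adding ATP (10 uM final). Read-out: AlphaScreen of Ser73-phosphorylated biotin-GST-cJun using HepG2 lysate JNK3 activated by IL-1β and TNFα.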

[9] = biological target: 3',5'-cyclic-AMP phosphodiesterase 4B (Homo sapiens) (UniProt Q07343); assay: qHTS Assay for Inhibitors of PDE-IV (AID 607; active means well fitted activation curve with a large enough effect in the main read-out, with a control signal flat, not every such curve was filed as active; further: % of control where 0% means no effect); details: HEK293 ACTOne CNG channel cells, membrane potential fluorescence; series mostly up to 22.9 µM
Sequence of 3',5'-cyclic-AMP phosphodiesterase 4B (Homo sapiens) (Q07343 whole entry, looked up): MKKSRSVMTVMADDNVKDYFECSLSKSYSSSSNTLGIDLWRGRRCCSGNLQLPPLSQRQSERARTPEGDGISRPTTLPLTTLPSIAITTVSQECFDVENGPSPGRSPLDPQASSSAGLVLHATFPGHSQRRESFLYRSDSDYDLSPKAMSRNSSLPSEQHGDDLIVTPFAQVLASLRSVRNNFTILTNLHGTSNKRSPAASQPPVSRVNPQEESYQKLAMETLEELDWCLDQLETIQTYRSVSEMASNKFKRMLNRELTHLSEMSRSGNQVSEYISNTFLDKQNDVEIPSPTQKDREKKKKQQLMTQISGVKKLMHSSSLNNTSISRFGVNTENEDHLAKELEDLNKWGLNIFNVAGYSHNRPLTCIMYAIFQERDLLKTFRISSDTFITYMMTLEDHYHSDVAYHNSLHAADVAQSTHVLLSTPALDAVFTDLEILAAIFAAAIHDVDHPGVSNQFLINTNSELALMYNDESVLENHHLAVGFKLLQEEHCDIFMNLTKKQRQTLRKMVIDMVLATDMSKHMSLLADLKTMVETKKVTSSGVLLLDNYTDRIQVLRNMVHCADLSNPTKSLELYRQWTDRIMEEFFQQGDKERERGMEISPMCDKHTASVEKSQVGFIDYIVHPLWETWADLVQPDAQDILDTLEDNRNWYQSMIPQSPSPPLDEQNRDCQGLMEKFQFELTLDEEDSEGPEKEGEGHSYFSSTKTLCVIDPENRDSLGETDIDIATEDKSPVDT
Method in brief: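 The readout is membrane depolarisation from a cAMP-sensing CNG channel, detected with a potential dye at ex 535/em 590. Cells were HEK293-derived (endogenous PDE-IV) at 1000 cells/well, titrated up to 22.9 uM final.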

[10] = biological target: Cytochrome P450 2C19 (Homo sapiens) (UniProt P33261); assay: qHTS Assay for Inhibitors and Substrates of Cytochrome P450 2C19 (AID 899; active means well fitted curve in the direction sought with a large enough effect; an effect the other way counts as inactive or inconclusive; further: on the % scale 0 is the no-effect control and ±100 the full control effect; nearly all actives have a fitted effect of over 60% in size); details: recombinant CYP2C19, luciferin-H EGE luminescence; series mostly up to 57.1 µM
Sequence of Cytochrome P450 2C19 (Homo sapiens) (P33261 whole entry, looked up): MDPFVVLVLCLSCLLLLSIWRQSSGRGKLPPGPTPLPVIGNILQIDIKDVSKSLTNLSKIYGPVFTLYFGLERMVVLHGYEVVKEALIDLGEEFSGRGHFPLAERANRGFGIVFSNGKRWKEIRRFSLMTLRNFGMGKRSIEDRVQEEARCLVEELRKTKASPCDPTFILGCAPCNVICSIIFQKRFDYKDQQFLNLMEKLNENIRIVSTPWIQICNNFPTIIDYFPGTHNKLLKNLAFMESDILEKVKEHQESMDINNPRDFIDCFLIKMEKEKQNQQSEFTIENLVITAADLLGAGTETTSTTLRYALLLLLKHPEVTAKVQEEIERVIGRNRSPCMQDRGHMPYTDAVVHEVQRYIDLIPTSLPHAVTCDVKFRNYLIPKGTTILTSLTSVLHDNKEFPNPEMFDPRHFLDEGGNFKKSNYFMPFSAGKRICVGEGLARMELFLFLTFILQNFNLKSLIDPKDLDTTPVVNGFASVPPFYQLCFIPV
Method in brief: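 Luminescence readout of luciferin formed from 10uM Luciferin-H EGE (KM level) by 5 nM CYP2C19 in 50mM KPO4. 60 min NADPH-driven reaction at 37C after 10 min compound preincubation; data scaled to 57uM ketoconazole inhibition.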

[11] = Primary qHTS for small molecule stabilizers of the endoplasmic reticulum resident proteome: Secreted ER Calcium Modulated Protein (SERCaMP) assay (AID 1508630; active means well fitted curve in the direction sought with a large enough effect; an effect the other way counts as inactive or inconclusive; further: on the % scale 0 is the no-effect control and ±100 the full control effect); details: SH-SY5Y GLuc-SERCaMP (Gaussia luciferase released on ER calcium loss) secretion, thapsigargin, luminescence; series mostly up to 38.4 µM
Method in brief: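 The SH-SY5Y reporter protocol was run at 3 concentrations up to 38.3 uM (primary) or 11 concentrations (follow-up): 16 h compound, 100 nM thapsigargin for 4 h, then extracellular luciferase luminescence.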

[12] = biological target: Cytochrome P450 3A4 (Homo sapiens) (UniProt P08684); assay: qHTS Assay for Activators of Cytochrome P450 3A4 (AID 885; active means well fitted curve in the direction sought with a large enough effect; an effect the other way counts as inactive or inconclusive; further: nearly all actives have a fitted effect of over 65% in size); details: recombinant CYP3A4, Luciferin-PPXE luminescence, 60 min; series mostly up to 57.1 µM
Sequence of Cytochrome P450 3A4 (Homo sapiens) (P08684 whole entry, looked up): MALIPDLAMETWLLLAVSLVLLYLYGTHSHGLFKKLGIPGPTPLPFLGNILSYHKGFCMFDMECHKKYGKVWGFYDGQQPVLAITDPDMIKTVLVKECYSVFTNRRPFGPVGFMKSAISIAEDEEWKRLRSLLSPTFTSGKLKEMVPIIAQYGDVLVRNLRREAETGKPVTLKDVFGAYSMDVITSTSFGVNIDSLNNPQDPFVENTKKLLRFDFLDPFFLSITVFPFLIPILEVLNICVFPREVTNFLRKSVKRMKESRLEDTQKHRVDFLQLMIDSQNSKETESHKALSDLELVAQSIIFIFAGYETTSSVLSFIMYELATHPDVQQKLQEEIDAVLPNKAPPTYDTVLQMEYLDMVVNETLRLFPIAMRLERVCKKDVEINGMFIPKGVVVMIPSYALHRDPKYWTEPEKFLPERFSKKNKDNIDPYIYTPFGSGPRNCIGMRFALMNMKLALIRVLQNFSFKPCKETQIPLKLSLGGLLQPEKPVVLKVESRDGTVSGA
Method in brief: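 Activators are scored by enhanced luminescence from CYP3A4 conversion of luciferin-PPXE (25uM, equal to KM) to luciferin, after 60 min at RT with an NADPH-regenerating system.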

[13] = biological target: Ubiquitin carboxyl-terminal hydrolase 1 (Homo sapiens) (UniProt O94782); assay: Inhibitors of USP1/UAF1: Pilot qHTS (AID 504865; active means well fitted curve in the direction sought with a large enough effect; an effect the other way counts as inactive or inconclusive;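 further: rhodamine fluorescence freed from ubiquitin-rhodamine substrate followed over time; top concentration of the series differs between compounds; on the % scale 0 is the no-effect control and ±100 the full control effect; nearly all actives have a fitted effect of over 35% in size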); details: purified USP1/UAF1, Ub-rhodamine cleavage fluorescence; series mostly up to 54.9 µM
Sequence of Ubiquitin carboxyl-terminal hydrolase 1 (Homo sapiens) (O94782 whole entry, looked up): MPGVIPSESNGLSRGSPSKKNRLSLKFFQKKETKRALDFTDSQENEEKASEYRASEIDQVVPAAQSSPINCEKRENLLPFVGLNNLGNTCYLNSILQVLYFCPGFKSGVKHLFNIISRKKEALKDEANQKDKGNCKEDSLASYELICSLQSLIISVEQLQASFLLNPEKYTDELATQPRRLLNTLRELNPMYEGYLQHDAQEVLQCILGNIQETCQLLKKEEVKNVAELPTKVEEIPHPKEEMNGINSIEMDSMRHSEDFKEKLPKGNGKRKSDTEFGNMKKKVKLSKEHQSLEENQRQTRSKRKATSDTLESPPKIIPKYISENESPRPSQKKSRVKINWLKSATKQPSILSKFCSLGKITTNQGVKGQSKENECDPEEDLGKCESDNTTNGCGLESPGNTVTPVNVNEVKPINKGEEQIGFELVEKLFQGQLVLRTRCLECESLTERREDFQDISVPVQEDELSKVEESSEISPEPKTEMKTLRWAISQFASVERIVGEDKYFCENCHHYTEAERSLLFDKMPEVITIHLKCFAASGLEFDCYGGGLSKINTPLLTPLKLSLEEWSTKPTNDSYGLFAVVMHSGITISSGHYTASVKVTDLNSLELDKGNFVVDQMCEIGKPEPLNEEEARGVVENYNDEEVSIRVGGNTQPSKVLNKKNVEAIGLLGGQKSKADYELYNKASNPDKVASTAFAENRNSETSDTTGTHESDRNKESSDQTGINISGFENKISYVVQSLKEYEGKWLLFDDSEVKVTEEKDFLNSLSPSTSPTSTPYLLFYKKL
Method in brief: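 1nM USP1/UAF1 + cpd, 15 min RT; start w/ Ub-Rho 150nM final; kinetic FL 480/540 nm, 6 reads q60 s. Buffer 50mM HEPES pH 7.8, 0.5mM EDTA, 1mM TCEP, 0.01% Tween-20, 0.1 mg/ml BSA.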

[14] = qHTS Assay for Identification of Small Molecule Agonists for Hypoxia Response Element Signaling Pathway (AID 914; active means well fitted activation curve with a large enough effect in the signal ratio, with a control signal flat, not every such curve was filed as active; the % refers to the signal ratio; further: % of control where 0% means no effect); details: ME-180 (cervical carcinoma) HRE-bla reporter, beta-lactamase ratio, CoCl2, 17 h; activation: stronger effect = higher value
Method in brief: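 Compounds in a titration series were added to ME-180 reporter cells alongside an EC50 level of CoCl2. After 17 hours, beta-lactamase activity was read as the 460nm/530nm emission ratio of CCF4, giving AC50 values.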

Compound | Potency [1] | activity change, negative = inhibition [2] | Potency [3] | activity change, negative = inhibition [4] | activity, negative = inhibition [5] | Potency [6] | Potency [7] | Potency [8] | Potency [9] | Potency [10] | outcome [11] | Potency [12] | Potency [13] | activation [14]
N#CCCn1c(=O)cnc2cnc(OCc3ccccc3)nc21 | > 11.4 µM | -4.07% | 12.6 µM (active) | 0.323% | -5.03% | > 9.22 µM | > 46 µM | inactive | inactive | inactive | inactive | – | – | –
COc1ccc(-n2c(=O)c(-c3ccc(Cl)cc3)nc3cncnc32)cc1 | > 11.4 µM | -19.6% | 5.01 µM (active) | -2.56% | -6.47% | > 9.22 µM | > 46 µM | inactive | – | – | inactive | inactive | – | –
COCC(=O)N1CCC2(CCCN(C(=O)Nc3cccc(C#N)c3)C2)CC1 | > 11.4 µM | -3.42% | inactive | -3.66% | -1.02% | – | > 46 µM | inactive | inactive | – | inactive | – | – | –
COC(=O)N1CCC[C@@]2(CCN(c3ncccn3)C2)C1 | > 11.4 µM | 2.3% | inactive | 11.8% | 8.51% | – | > 46 µM | inactive | inactive | – | inactive | – | – | –
Cn1cc(-c2nc3cncnc3n(CCN)c2=O)c2ccccc21 | > 11.4 µM | 0.818% | 6.31 µM (active) | 3.03% | 0.835% | – | > 46 µM | inactive | inactive | – | inactive | inactive | inactive | –
COc1ccccc1-c1nc(N(C)Cc2ccco2)c2ccccc2n1 | > 11.4 µM | 27.9% | 0.501 µM (active) | -21.3% | 8.04% | > 46 µM | > 46 µM | inactive | – | – | inactive | inactive | – | –
O=c1c(-c2cccc(F)c2)nc2cncnc2n1-c1ccccc1 | > 11.4 µM | -10.3% | 10 µM (active) | -2.26% | -2.29% | > 9.22 µM | > 46 µM | inactive | – | – | inactive | inactive | – | –
O=C(Nc1ccccc1)N1CC2(CCN(C(=O)c3cnccn3)CC2)C1 | > 11.4 µM | -11.2% | 20 µM (active) | 4.45% | 2.96% | – | > 46 µM | inactive | inactive | – | inactive | – | – | –
COc1ccc(NC(=O)N2CC3(CCN(C(=O)c4cnccn4)CC3)C2)cc1 | > 11.4 µM | 0.0652% | inactive | 15.4% | 4.6% | – | > 46 µM | inactive | inactive | – | inactive | – | – | –
O=C(c1csnn1)N1CCC2(CCN(Cc3nccs3)CC2)CC1 | > 11.4 µM | -7.97% | inactive | -13.7% | -2.3% | – | > 46 µM | inactive | inactive | – | inactive | – | – | –
COCC(=O)N1CCC2(CCCN(C(=O)Nc3ccccc3)C2)CC1 | > 11.4 µM | -1.58% | inactive | 13.8% | 3.14% | – | > 46 µM | inactive | inactive | – | inactive | – | – | –
O=C(c1cnccn1)N1CCC2(CCCN(c3ncccn3)C2)CC1 | > 11.4 µM | -8.6% | inactive | 13.2% | -0.387% | – | > 46 µM | inactive | inactive | – | inactive | – | – | –
O=S(=O)(c1ccccc1)N1CCC2(CC1)CN(Cc1nccs1)C2 | > 11.4 µM | 11.1% | inactive | -29.2% | 9.77% | – | > 46 µM | inactive | inactive | – | inactive | – | – | –
COCCn1c(=O)c(-c2ccc(F)cc2)nc2cncnc21 | > 11.4 µM | -7.99% | 0.501 µM (active) | 1.81% | 2.35% | > 9.22 µM | > 46 µM | inactive | inactive | – | inactive | inactive | – | 3.14%
O=c1c(-c2cccc(F)c2)nc2cncnc2n1C1CC1 | > 11.4 µM | -9.05% | 1.58 µM (active) | -1.62% | 1.43% | > 9.22 µM | > 46 µM | inactive | inactive | – | inactive | inactive | – | –
COCC(=O)N1CCC2(CC1)CN(Cc1ccccc1OC)C2 | > 11.4 µM | -2.68% | inactive | 9.66% | 14.6% | – | > 46 µM | inactive | inactive | – | inactive | – | – | –
